# The whole screen tested about 360,000 compounds, of which about 6,200 (1.7%) were called active.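 How the source made its calls: active means inhibition of at least 50% at 20 µM; inactive means the rest.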 For the sample, actives were picked, then their nearest neighbours and some compounds at random.
# Test: Peg3 promoter-driven luciferase inhibitors, primary screen, cell-based, HeLa, luciferase luminescence (AID 588405)
# Conditions: HeLa PEG-Prom luciferase reporter, overnight, at 20 µM, active compounds read high
row,SMILES,inhibition
1,Cc1cccc(C)c1Cn1c(C)c(C(=O)NCc2cccc(Cl)c2)sc1=O,0.34% (inactive)
2,Cc1nnc(N/N=C/c2ccccn2)[nH]c1=O,62% (active)
3,Clc1cccc(Cc2c(-c3cccc(Cl)c3)nc3ccc(Cl)cn23)c1,-112% (inactive)
4,CC1CN(S(=O)(=O)c2ccc(C(=O)Nc3sccc3C(N)=O)cc2)CC(C)O1 (stereo not drawn),32.5% (inactive)
5,Cc1cccc(N2CC(C(=O)Nc3ccccc3N3CCCC3)CC2=O)c1C (stereo not drawn),20.1% (inactive)
6,CNc1cncc(-c2cccc(C(=O)N3CCOCC3)c2)n1,2.98% (inactive)
7,Cc1cc(Br)ccc1NC(=O)CCCOc1cc(=O)n(C)c2ccccc12,-16.6% (inactive)
8,Cc1c(NS(=O)(=O)c2cccc(C(=O)Nc3ccc(SC(F)F)cc3)c2)c(=O)n(-c2ccccc2)n1C,34.6% (inactive)
9,COc1ccc(C(CCNCc2ccccc2F)c2ccc(F)cc2)cc1 (stereo not drawn),17.7% (inactive)
10,CC(C)Nc1ncnc2c1ncn2[C@H]1CN(Cc2ccncc2)C[C@@H](CO)O1,-7.45% (inactive)
11,COc1cccc(-c2cc3nc(NCc4ccccc4OC)n(C)c(=O)c3s2)c1,-50% (inactive)
12,COc1ccc(Nc2nc(-c3cccnc3)nc3ccccc23)cn1,53.5% (active)
13,OC[C@H]1O[C@@H](c2nc(-c3nc(-c4ccc(F)cc4)no3)cs2)[C@H](O)[C@@H](O)[C@H]1O,-42.8% (inactive)
14,Cc1nc2cc(S(=O)(=O)C(F)(F)F)ccc2s1,2.35% (inactive)
15,Nc1ncnc2c1ncn2[C@@H]1O[C@H](C(=O)N2CCSC2)[C@@H](O)[C@H]1O,-1.06% (inactive)
16,c1ccc(Cc2c(-c3ccco3)nc3c4ccccc4ccn23)cc1,-310% (inactive)
17,CCOC(=O)C1CCCN(C(=O)c2ccc(N(C)C)cc2)CC1 (stereo not drawn),-7.67% (inactive)
18,CCOC(=O)C1=CC[C@@H](c2ccncc2)N(S(=O)(=O)c2ccc(C)cc2)C1,27.8% (inactive)
19,CCOC(=O)Cc1csc(NC(=O)COc2ccc3c(C)cc(=O)oc3c2)n1,-3.01% (inactive)
20,Cc1noc(C)c1COc1ccc(C(=O)NCCOc2ccccc2)cc1,-115% (inactive)
21,CCc1ccc(-c2cc3c(=O)n(CC(=O)NCCCN4CCN(Cc5ccccc5)CC4)nc(C)n3n2)cc1,105% (active)
22,COCCn1c(=S)[nH]c2cc(C(=O)NCCc3ccc(OC)c(OC)c3)ccc2c1=O,17.6% (inactive)

row,SMILES,inhibition
1,COC(=O)[C@H](CCSC)NC(=O)Nc1ccc(OC)cc1,10.2% (inactive)
2,Cc1csc(NC(=O)CSc2nc(=O)n(CCCN(C)C)c3c2CCC3)n1,4.74% (inactive)
3,CN(C)C(=O)CCc1ccc2c3c([nH]c2c1)[C@]1(CCC2CCCC2)[C@@H](C(=O)N2CCOCC2)C[C@H](CC(=O)NCc2ccco2)C(=O)N1CC3,0.84% (inactive)
4,CCc1nc2c(OCCOc3ccccc3)cccn2c1N(C)C(=O)c1cccs1,30.3% (inactive)
5,CCN1/C(=C\c2ccc3ccccc3[n+]2CC)Sc2cc(C)ccc21,95.8% (active)
6,O=C(Nc1cccc2cccnc12)c1ccc2sc([C@H]3C[C@H](O)[C@@H](CO)O3)nc2c1,-70.4% (inactive)
7,CNC(=O)C1CC(=O)N(Cc2ccc3c(c2)OCO3)C(=Nc2ccc(F)cc2)S1 (stereo not drawn),-64.3% (inactive)
8,CCCNC(=O)C1(C)CCCN(C(=O)c2cccc(OC(C)=O)c2C)C1 (stereo not drawn),-1.66% (inactive)
9,CC(O)(c1cccc(F)c1)c1nc(-c2ccc3c(c2)OCO3)cs1 (stereo not drawn),-65.7% (inactive)
10,COc1ccc(C(=O)/C=C/c2ccc(-c3ccccc3)cc2)cc1CSCC(=O)O,98.8% (active)
11,Cc1cccc(-c2cnc(C(O)c3cc(C)cc(C)c3)[nH]2)c1 (stereo not drawn),15.8% (inactive)
12,CCC(C)(C)c1ccc(Oc2ccc(NC(=O)COC(=O)C3=COCCO3)cc2)cc1,11.8% (inactive)
13,CC(=O)N(Cc1cc(=O)[nH]c2ccccc12)c1ccc(C)cc1C,23.2% (inactive)
14,O=C(/C=C/c1ccc([N+](=O)[O-])o1)NNC(=O)c1ccc(F)cc1,99.4% (active)
15,CC1=C(C(=O)N2CCOCC2)CC(CC(=O)NCCCN(C)C)C(=O)N1Cc1ccc(C(C)(C)C)cc1 (stereo not drawn),-10.2% (inactive)
16,COc1ccc(OC)c(C(=O)NC(CC(N)=O)c2ccc(N3CCC(N4CCCCC4)CC3)c([N+](=O)[O-])c2)c1 (stereo not drawn),0.66% (inactive)
17,Cc1cc2c(cc1C)N1C(=O)c3cc4ccccc4cc3NC(=O)C1C(=O)N2 (stereo not drawn),9.54% (inactive)
18,O=C(C[C@H]1C/C=C\C[C@@H](NC(=O)OCC2c3ccccc3-c3ccccc32)C(=O)O[C@@H](c2ccccc2)CNC1=O)N[C@H](CO)Cc1ccccc1,67.1% (active)
19,CC(C)[C@H](NC(=O)N1CC(=O)Nc2ccccc21)C(=O)N[C@@H](Cc1c[nH]c2ccccc12)C(=O)O,14.7% (inactive)
20,CC(C)C[C@H]1CNC(=S)N1C[C@H]1CCCN1C[C@H](Cc1ccc(O)cc1)N1C[C@H](Cc2ccc(O)cc2)N(CC2CCCCC2)C1=S,99.5% (active)
21,COC(=O)c1ccccc1N=NNc1ccc([N+](=O)[O-])cc1,-132% (inactive)
22,COc1ccc(Cl)cc1N(CC(=O)N/N=C/c1ccc(OCC(N)=O)cc1)S(C)(=O)=O,-7.79% (inactive)

row,SMILES,inhibition
1,Oc1ccc2ccccc2c1N=Nc1nccs1,97.5% (active)
2,OC(c1cc(Cl)cc(Cl)c1)c1ncc(-c2ccccc2C(F)(F)F)[nH]1 (stereo not drawn),35.8% (inactive)
3,Cc1ccc(N2C(=O)CC(NCc3ccc4c(c3)OCO4)C2=O)cc1Cl (stereo not drawn),-15.9% (inactive)
4,O=C(NC1CC1)C1=C[C@H](c2c[nH]c3ccccc23)C[C@H](OCc2ccc(CO)cc2)O1,-8.53% (inactive)
5,COc1ccc(C2CC(c3ccccc3)=NN2C(=O)c2ccc(Cl)c([N+](=O)[O-])c2)cc1 (stereo not drawn),72.4% (active)
6,S=C(NCCCc1cnc[nH]1)NCCCN(Cc1ccc(Cl)c(Cl)c1)c1ccc(Br)cn1,98.4% (active)
7,COc1cc(OC)cc(-c2sc3ccc(OC)cc3c2-c2ccc3cc[nH]c3c2)c1,2.15% (inactive)
8,CN(C(=O)CN1CCN(c2cc(-c3ccc(OCc4ccccc4)cc3)ncn2)CC1)c1ccccc1,-2.84% (inactive)
9,CC1(Oc2cccc(F)c2)CCN(Cc2ccccc2OC(F)F)C1 (stereo not drawn),2.93% (inactive)
10,CC(C)CN(C(=O)COC(=O)c1ccc2ccccc2c1)c1c(N)n(Cc2ccccc2)c(=O)[nH]c1=O,86.1% (active)
11,OCCC1CN(Cc2cccc(OC3CCCC3)c2)CCN1Cc1ccsc1 (stereo not drawn),18.8% (inactive)
12,Cc1ccc(-c2ccc(=O)n(Cc3ccc(F)cc3Cl)n2)cc1,2.87% (inactive)
13,CCc1nc2ccc(C(=O)NC3CCN(Cc4ccccc4)CC3)cn2c1N(C)CCN1CCOCC1,-22.2% (inactive)
14,COC(=O)Cn1nc(-c2ccccc2)c2cc(Cl)ccc21,13.3% (inactive)
15,CC(C)(CCl)C(=O)Nc1ccc(Sc2ccc(F)cc2)cc1,-14% (inactive)
16,CNC(=O)C1CC(=O)N(c2ccc(OCC(=O)Nc3ccccc3C)cc2)C1 (stereo not drawn),-61.3% (inactive)
17,CCc1ccc(OC2(C)CCN(CCOc3ccc(C)cc3)C2)cc1 (stereo not drawn),15.4% (inactive)
18,CCCS(=O)(=O)NC(=O)C1(C)CCCN(C(=O)c2cc(C)on2)C1 (stereo not drawn),9.06% (inactive)
19,COc1ccc(CNC(=O)C(c2ccc(O)cc2)N(Cc2ccco2)C(=O)c2snc(C(N)=O)c2N)cc1 (stereo not drawn),56.7% (active)
20,CC(C)Cn1c(N)c(C(=O)COC(=O)CN2C(=O)C3CC=CCC3C2=O)c(=O)n(C)c1=O (stereo not drawn),21.8% (inactive)
21,O=C(CC[C@H]1O[C@@H](n2ccc(=O)[nH]c2=O)[C@H](O)[C@@H]1O)N[C@H](Cc1ccccc1)C(=O)NCCCN1CCCC1=O,-0.27% (inactive)
22,CC(C)(C)N1C(=O)c2c(C(=O)OCc3ccccc3)[nH]c(-c3ccccc3)c2C1=O,24.2% (inactive)

row,SMILES,inhibition
1,Cc1cc(C)nc(S/C=C/C(=O)c2ccccc2)n1,109% (active)
2,Cc1cccn2c(=O)c(/C=C(\C#N)S(=O)(=O)c3ccc(Cl)cc3)c(N3CCC(C(N)=O)CC3)nc12,-3.35% (inactive)
3,Cc1coc(C)c1C(=O)CC1(O)C(=O)N(C)c2ccc(Cl)cc21 (stereo not drawn),7.27% (inactive)
4,COc1ccc(OCC(O)CN(C)C(=O)C(C)Oc2ccccc2)cc1 (stereo not drawn),9.53% (inactive)
5,COc1ccc2[nH]c3c(c2c1)CCN1C(=O)C(CC(=O)NCCCN(C)C)C[C@H](C(=O)N2CCOCC2)[C@@]31CCC1CCCC1 (stereo partly drawn),1.46% (inactive)
6,Cc1nc2ccccc2c2oc(C(=O)NCCCN3CCC(C)CC3)cc12,-9.23% (inactive)
7,O=C(Nc1ccc(F)cc1)c1ccc(S(=O)(=O)NCc2cccnc2)cc1,-20.7% (inactive)
8,Cc1ccccc1S(=O)(=O)NC(=O)C1(C)CCN1C(=O)C1(c2ccc(Cl)cc2)CC1 (stereo not drawn),15.9% (inactive)
9,COc1ccc(C(N)c2csc(NC(=O)Nc3cccc(C(F)(F)F)c3)n2)cc1 (stereo not drawn),96.6% (active)
10,Nc1cccc(-c2cncc(N3CCN(Cc4ccccn4)CC3)n2)c1,-8.35% (inactive)
11,CCN(CC)CCOc1ccc2c(c1)C(=NNC(=O)c1ccccn1)c1cc(OCCN(CC)CC)ccc1-2,109% (active)
12,CCOC(=O)C1(C)CCCN(C(=O)c2ccc(N(C)C)cc2)C1 (stereo not drawn),0.13% (inactive)
13,CN1OC[C@@H]2CN(C(=O)C(C)(C)C)[C@H](c3ccc(-n4ccnc4)cc3)C[C@@H]21,-4.85% (inactive)
14,CCCc1nc(N2CCN(C)CC2)c2sc(=S)n(-c3ccccc3)c2n1,30.8% (inactive)
15,C=C(C)Cn1c(N2CCCC2)nc2c1c(=O)[nH]c(=O)n2C,-3.39% (inactive)
16,Cc1cc(C(C)(C)C)cc(C)c1N,6.32% (inactive)
17,CC(=O)Nc1cccc(-c2cc3nc(NCc4cccnc4)n(C)c(=O)c3s2)c1,-27.3% (inactive)
18,CC(C)CCNC(=O)c1[nH]c(C(F)(F)F)nc1-c1ccccc1,11.4% (inactive)
19,Cc1csc(NC(=O)CSc2nc(=O)cc(N)n2-c2ccc(F)cc2)n1,1.12% (inactive)
20,CCCCCCCCCCOC(=O)Cn1c(COc2ccc(C)cc2)[n+](C)c2ccccc21,116% (active)
21,O=C1CCC/C=C/C[C@@H](CC(=O)N(CCO)Cc2ccccc2)C(=O)NC[C@H](c2ccccc2)O1,-18.6% (inactive)
22,O=C(Nc1cccc2ccccc12)c1onc2c1CCCC2,-211% (inactive)
